Screening data from PubChem BioAssay.
HepG2 viability = kills HepG2 cells in TGF-b inhibitor counter-screen; HepG2 CAGA-GFP viability, ATP luminescence, 18 h; Potency, µM (top dose mostly 46.1 µM), for the others: top-dose activity change, negative = cytotoxicity, most hits filed as cytotoxic; 410,000 compounds, 0.76% hits; AID 588856
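CellTiter-Glo luminescence gave cytotoxicity after 18 hours at 37 degrees C. The cells were HepG2 CAGA-GFP in 1% FBS DMEM, stimulated with 500 pg/mL TGF-beta after compound addition. %Activity was normalised to no-cell wells (complete cell-killing) and DMSO (no toxicity), and curves were fitted and classified.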
HT1080 IDH1KD tx = kills HT-1080 cells with IDH1 knockdown | HT-1080 IDH1 knockdown viability, ATP luminescence, 48 h | Potency, µM (series often up to 46.1 µM), without a hit: at the highest dose activity, negative = toxicity, hits mostly cytotoxic | 360,000 compounds, 2% hits | AID 686971;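 also: 0% = DMSO wells and -100% = cell-free medium wells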
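% activity derives from luminescence (CellTiter-Glo), normalised to DMSO and no-cell wells. HT-1080-IDH1KD cells, 750/well, had 48 h compound exposure at 37 °C.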
DT40 TDP1 CPT = DT40-hTDP1 cell growth loss with CPT | chicken DT40 Tdp1-/-;hTDP1 cells + 20 nM CPT, ATP luminescence, 48 h | Potency, µM (series often up to 46.2 µM), for inactives: at the highest dose activity change, negative = growth inhibition, hits mostly inhibitors | AID 686979 | 420,000 compounds, 12% hits; also: % is scaled to controls: 0 for no effect and ±100 for the full control effect; nearly all actives have a fitted effect of over 55% in size
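Chicken DT40 Tdp1-/- cells stably complemented with human TDP1 were seeded at 400 cells/well in medium containing 20 nM camptothecin, exposed to pin-transferred compounds, and grown at 37 °C for at least 48 hr. Viability was read as ATP luminescence.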
TGFb SMAD3 inh = TGF-b pathway inhibition; 410,000 compounds, 1.2% hits; AID 588855; Potency, µM (series often up to 46.1 µM), inactives show top-dose activity, negative = inhibition, actives largely listed as inhibitors; HepG2 CAGA-GFP TGF-b/SMAD3 reporter, GFP fluorescence, 18 h; TGF-beta stimulated, 500 pg/mL final; also: % is scaled to controls: 0 for no effect and ±100 for the full control effect; nearly all actives have a fitted effect of over 65% in size
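HEPG2 CAGA-GFP, 1000 cells/well; 2 h settle, 37 C; cpd via pin tool; TGF-b 500 pg/mL final; 18 h, 37 C; GFP imaging ex488/em500-530; %Activity normalised to -TGF-b and +DMSO controls; CRC fit, curve class.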
HT1080NT lethal = kills 2HG-producing HT-1080-NT fibrosarcoma cells | HT-1080-NT fibrosarcoma viability, CellTiter-Glo ATP luminescence, 48 h | Potency, µM (highest dose often 46.1 µM), for inactives: top-dose activity, negative = less viability, most hits filed as cytotoxic | 360,000 compounds, 1.6% hits;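 also: NT is the 2HG producing partner of a matched IDH1 knockdown line; 0% = DMSO-treated cells and -100% = media-only wells without cells; nearly all actives have a fitted effect of over 55% in size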
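750 cells/well, RPMI + 5% FBS; 2 h settle, compound pin-transfer, 48 h at 37 degrees C. CellTiter-Glo 10 min RT, luminescence. Normalized to DMSO and media-only wells.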
DT40 TDP1 no CPT = qHTS for Inhibitors of human tyrosyl-DNA phosphodiesterase 1 (TDP1): qHTS in cells in absence of CPT | DT40 Tdp1-/- hTDP1 cells, no CPT, ATP luminescence, 48 h | Potency, µM (titrated, usually from 46.2 µM), inactives show at the highest dose activity change, negative = growth inhibition, most hits filed as inhibitors | 420,000 compounds, 15% hits | AID 686978, 2013; also: % is scaled to controls: 0 for no effect and ±100 for the full control effect; nearly all actives have a fitted effect of over 55% in size
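Cells were dispensed at 400 per well, compounds added by pin tool, plates incubated ≥48 hr at 37 °C, then CellTiter-Glo added for 30 min at room temperature before luminescence reading. Line: DT40 Tdp1-/- complemented with hTDP1; camptothecin omitted.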
* = called active by the depositor; ? = inconclusive; nt = not tested or not shown; ! = a repeat was not active; [ ] = dose if it differs, or a comment. An excerpt weighted towards active compounds, which were near 17% of everything screened. Calls follow the shape of the dose curve; as a rule, active = well fitted curve in the direction sought with a large enough effect; inconclusive = small, poorly fitted or top-dose-only effect, or another doubt; inactive = no such curve, though single readings can be large; an effect the other way counts as inactive or inconclusive. Potency is read from the fitted curve at half-maximal effect.

SMILES	HepG2 viability	HT1080 IDH1KD tx	DT40 TDP1 CPT	TGFb SMAD3 inh	HT1080NT lethal	DT40 TDP1 no CPT
Oc1ccc(Cl)cc1CNCc1ccc(F)c(F)c1	-10%	-3%	?	-12%	1%	-23%
CC(C)(C)C(=O)Nc1cc(S(=O)(=O)Nc2ccc(Cl)cc2)ccc1Cl	-36%	-15%	18µM*	-3%	-7%	23µM*
COc1ccc(C(NC(C)=O)c2ccc3cccnc3c2O)cc1OC (stereo unspecified)	15%	nt	6.3µM*	0%	nt	6.3µM*
Cc1ccc(-c2n[nH]c(=O)c3ccccc23)cc1S(=O)(=O)Nc1ccccc1	7%	21µM*	?	0%	26µM*	23µM*
Cc1ccccc1NC(=O)C(=O)Nc1ccccc1C	2%	?	-28%	8%	?	-4%
COc1cccc(CNC(=O)c2oc3c(c2C)-c2nn(Cc4cccc(Cl)c4)cc2CC3)c1	-13%	nt	?	0%	nt	18µM*
COc1cccc(NC(=S)NC(=O)c2cncc(Br)c2)c1	-43%	-27%	-15%	-12%	-24%	?
CCOc1ccc(/C=N/NC(=O)c2ccncc2)cc1OC	-19%	-4%	1%	-7%	2%	-8%
Cc1cc(C(=O)NCc2cc(C)n(C)n2)sc1-c1ccccc1	-20%	-27%	13µM*	-8%	-24%	21µM*
O=C(CN1C(=O)c2cccnc2Oc2ccc(Cl)cc21)Nc1ccccc1F	-13%	-16%	?	-13%	1%	18µM*
Cc1cc2cc(CN(Cc3ccc4c(c3)OCO4)Cc3nnnn3C3CCCC3)c(=O)[nH]c2cc1C	-4%	-1%	16µM*	1%	5%	13µM*
COc1ccc(/C=C/C(=O)c2nc3ccccc3n2CC(=O)c2ccc(OC)cc2)cc1	-19%	-8%	4%	-6%	-3%	-13%
CCOC(=O)c1cc(=O)n2nc(-c3ccc(C)cc3)nc2s1	1%	14%	-7%	18%	19%	-8%
S=C1SCN(Cc2cccnc2)CN1Cc1cccnc1	-98%	6.5µM*	0.82µM*	?	7.3µM*	0.82µM*
Cc1nn(-c2ccccc2)c(Cl)c1/C=N/NC(=O)CNC(=O)c1ccccc1Cl	-37%	-4%	21µM*	-4%	-4%	?
Cc1ccc(C)c(-c2[nH]ncc2CN2CCCC(CO)(Cc3ccccc3C)C2)c1 (stereo unspecified)	-47%	?	7.3µM*	?	?	13µM*
COC(=O)c1c(NC(=O)C2c3ccccc3Oc3ccccc32)sc(C)c1C	-4%	-7%[9.24 µM]	23µM*	-2%	1%	?
O=C(O)c1ccccc1-c1ccccc1C(=O)NCc1ccccc1Cl	-28%	-3%	-7%	-4%	2%	26%
CN(C)c1ncnc2ccc(-c3cccc(NS(C)(=O)=O)c3)cc12	nt	nt	21µM*	nt	nt	16µM*
COc1ccc(CCNC(=O)/C(C#N)=C/c2cccc(OCc3ccccc3)c2)cc1OC	-20%	-20%	?	?	?	18µM*
CCOC(=O)C1(CCOc2ccccc2)CCN(Cc2ccc(OCCO)cc2)CC1	-16%	?	?	18%	-22%	?
CCCN1CNc2c(c(=O)[nH]c(=S)n2CCc2ccc(Cl)cc2Cl)C1	nt	-7%	?	nt	-4%	13µM*
CCN(C(=O)c1cc2c(s1)-c1ccccc1OC2)c1cccc(C(F)(F)F)c1	-15%	nt	18µM*	2%	nt	18µM*
COc1ccc(C(=O)NCC2(N3CCN(C)CC3)CCCCC2)cc1	0%	nt	2%	3%	nt	6%
CSc1cccc(NC(=O)c2ccc(CN3CCc4ccccc4C3)cc2)c1	-17%	?	?	0%	-27%	-49%
SMILES	HepG2 viability	HT1080 IDH1KD tx	DT40 TDP1 CPT	TGFb SMAD3 inh	HT1080NT lethal	DT40 TDP1 no CPT
CCCS(=O)(=O)N1CCCC(C(=O)c2ccccc2OC)C1 (stereo unspecified)	2%	8%	-1%	-3%	14%	12%
O=C(Nc1cccc(Br)c1)c1ccc(CN2CCc3ccccc3C2)cc1	-18%	?	?	?	16µM*	16µM*
COc1cc(/C=C2\C(=O)ON=C2c2ccccc2)cc(Cl)c1O	-1%	?	16µM*	1%	?	18µM*
CCc1nnc(NC(=O)C2CCCN(C(=O)c3ccoc3)C2)s1 (stereo unspecified)	22%	nt	-16%	17%	nt	1%
c1ccc(CNc2c(-c3cccc(SC4CCCCC4)c3)nc3ccccn23)cc1	-61%	?	?	?	?	?
CCNc1nc(NCC)n2c(SCC(=O)Nc3ccccc3C(F)(F)F)nnc2n1	1%	3%	-17%	0%	4%	0%
CCN(CC)/[N+]([O-])=N/OCOC(=O)C(C)c1ccc2cc(OC(C)=O)ccc2c1 (stereo unspecified)	-1%	nt	nt	4%	nt	nt
Cc1ccc(Nc2nc(Cl)nc(NC(C)(C)C)n2)cc1	-19%	-1%	?	-25%	-2%	23µM*
OCCOCCN1CCN(C2=Nc3ccccc3Sc3ccccc32)CC1	-10%	-18%	24µM*!	-9%	-6%	19µM*!
